Experimental data taken from PMC7862700, “An all-to-all approach to the identification of sequence-specific readers for epigenetic DNA modifications on cytosine”.

Legend:
Assay in all cases: DAPPL (digital affinity profiling via proximity ligation, sequencing); 10 mM Tris-HCl pH 7.5, 50 mM NaCl, 1 mM DTT, 4% glycerol, room temperature, 30 min; GST-TFs on glutathione beads, 16-mer random dsDNA library, 0.1% formaldehyde crosslink after washing; high values mean tight binding
[1] = biological target: T1, FLI1 (Homo sapiens, UniProt Q01543 1-452); details: protein: recombinant; tags: N-terminal GST; dsDNA, one strand shown
T1 sequence: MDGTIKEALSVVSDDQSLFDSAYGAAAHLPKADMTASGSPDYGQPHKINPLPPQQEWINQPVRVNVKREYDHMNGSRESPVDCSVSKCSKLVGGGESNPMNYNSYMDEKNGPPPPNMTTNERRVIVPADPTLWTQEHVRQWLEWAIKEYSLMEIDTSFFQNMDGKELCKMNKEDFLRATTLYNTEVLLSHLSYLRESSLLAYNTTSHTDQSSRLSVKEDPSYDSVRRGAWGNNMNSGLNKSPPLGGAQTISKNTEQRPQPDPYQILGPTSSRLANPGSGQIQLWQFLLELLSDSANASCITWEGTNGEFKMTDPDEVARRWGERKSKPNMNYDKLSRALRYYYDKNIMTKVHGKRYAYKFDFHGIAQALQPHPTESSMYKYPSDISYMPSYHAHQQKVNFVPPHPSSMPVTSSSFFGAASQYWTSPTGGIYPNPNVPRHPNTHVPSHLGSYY
Outline: (§1)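 Beads coated with glutathione captured GST-fused human transcription factors that had been expressed in yeast, and the factors were then given DNA barcodes and pooled with a tag-only sample. The pools were incubated with 200 nmole of a random double-stranded 16-mer DNA library in Tris/NaCl/DTT/glycerol buffer for 30 min at room temperature, washed, crosslinked with 0.1% formaldehyde and proximity-ligated with BsaI/T4 ligase at 37 °C for 1 h. PCR amplification and Illumina NextSeq500 sequencing came last. Binding signal is each hexamer's read frequency for a factor divided by its frequency for the tag-only sample.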

[2] = biological target: T2, ELK1 (Homo sapiens, UniProt P19419 1-428); details: protein: recombinant; tags: N-terminal GST; dsDNA, one strand shown
T2 sequence: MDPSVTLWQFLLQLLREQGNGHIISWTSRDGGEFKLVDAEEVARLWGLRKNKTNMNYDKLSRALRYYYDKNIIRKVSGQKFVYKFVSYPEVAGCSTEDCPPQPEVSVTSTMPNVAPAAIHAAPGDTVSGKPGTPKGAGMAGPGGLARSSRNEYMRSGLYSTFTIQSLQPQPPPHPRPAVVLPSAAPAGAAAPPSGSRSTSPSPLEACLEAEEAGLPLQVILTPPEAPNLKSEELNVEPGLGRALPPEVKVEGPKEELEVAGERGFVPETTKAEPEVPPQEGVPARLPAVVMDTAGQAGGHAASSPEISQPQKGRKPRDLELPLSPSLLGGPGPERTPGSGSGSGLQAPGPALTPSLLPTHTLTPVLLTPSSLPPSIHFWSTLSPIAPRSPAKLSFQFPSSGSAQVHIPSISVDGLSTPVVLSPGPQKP
Outline: as §1

[3] = biological target: T3, GABPA (Homo sapiens, UniProt Q06546 1-454); details: protein: recombinant; tags: N-terminal GST; dsDNA, one strand shown
T3 sequence: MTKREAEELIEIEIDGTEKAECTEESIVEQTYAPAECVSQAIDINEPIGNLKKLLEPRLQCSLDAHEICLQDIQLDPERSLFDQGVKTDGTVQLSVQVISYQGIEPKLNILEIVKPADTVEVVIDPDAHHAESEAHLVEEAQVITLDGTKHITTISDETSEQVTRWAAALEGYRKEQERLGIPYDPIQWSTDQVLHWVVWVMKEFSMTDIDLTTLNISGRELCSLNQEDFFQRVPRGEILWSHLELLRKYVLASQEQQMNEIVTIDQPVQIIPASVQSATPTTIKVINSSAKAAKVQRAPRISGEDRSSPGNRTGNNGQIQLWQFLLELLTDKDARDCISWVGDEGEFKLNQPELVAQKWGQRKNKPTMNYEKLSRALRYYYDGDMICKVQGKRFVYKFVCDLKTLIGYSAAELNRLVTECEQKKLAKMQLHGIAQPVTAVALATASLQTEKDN
Outline: as §1

[4] = biological target: T4, ERG (Homo sapiens, UniProt P11308 1-479); details: protein: recombinant; tags: N-terminal GST; dsDNA, one strand shown
T4 sequence: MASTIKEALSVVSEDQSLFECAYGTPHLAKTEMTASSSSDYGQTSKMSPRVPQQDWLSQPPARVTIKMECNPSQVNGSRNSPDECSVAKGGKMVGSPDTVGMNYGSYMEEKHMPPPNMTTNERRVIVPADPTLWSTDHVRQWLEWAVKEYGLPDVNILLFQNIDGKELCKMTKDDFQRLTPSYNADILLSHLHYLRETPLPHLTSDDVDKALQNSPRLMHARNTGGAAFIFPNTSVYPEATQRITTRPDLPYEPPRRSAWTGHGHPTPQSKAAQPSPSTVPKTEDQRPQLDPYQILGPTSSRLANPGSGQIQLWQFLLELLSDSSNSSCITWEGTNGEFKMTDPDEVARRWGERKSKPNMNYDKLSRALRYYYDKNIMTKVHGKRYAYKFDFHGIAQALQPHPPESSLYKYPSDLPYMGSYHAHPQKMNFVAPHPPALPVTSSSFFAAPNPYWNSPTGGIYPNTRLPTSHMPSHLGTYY
Outline: as §1

[5] = biological target: ELF1 (Homo sapiens, UniProt P32519 1-619); details: protein: recombinant; tags: N-terminal GST; dsDNA, one strand shown
Outline: as §1

[6] = biological target: T5, EHF (Homo sapiens, UniProt Q9NZC4 1-300); details: protein: recombinant; tags: N-terminal GST; dsDNA, one strand shown
T5 sequence: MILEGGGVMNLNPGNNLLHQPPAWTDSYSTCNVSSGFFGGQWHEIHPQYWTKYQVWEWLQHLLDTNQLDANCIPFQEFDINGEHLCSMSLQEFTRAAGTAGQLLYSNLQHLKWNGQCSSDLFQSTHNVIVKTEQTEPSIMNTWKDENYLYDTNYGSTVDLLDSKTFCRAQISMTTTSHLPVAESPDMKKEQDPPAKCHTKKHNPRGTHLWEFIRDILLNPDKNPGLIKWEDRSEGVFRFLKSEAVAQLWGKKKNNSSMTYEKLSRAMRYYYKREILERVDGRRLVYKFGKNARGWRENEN
Outline: as §1

[7] = biological target: SPI1 (Homo sapiens, UniProt P17947 1-270); details: protein: recombinant; tags: N-terminal GST; dsDNA, one strand shown
Outline: as §1

[8] = biological target: SPIB (Homo sapiens, UniProt Q01892 1-262); details: protein: recombinant; tags: N-terminal GST; dsDNA, one strand shown
Outline: as §1

[9] = biological target: T6, ELK3 (Homo sapiens, UniProt P41970 1-407); details: protein: recombinant; tags: N-terminal GST; dsDNA, one strand shown
T6 sequence: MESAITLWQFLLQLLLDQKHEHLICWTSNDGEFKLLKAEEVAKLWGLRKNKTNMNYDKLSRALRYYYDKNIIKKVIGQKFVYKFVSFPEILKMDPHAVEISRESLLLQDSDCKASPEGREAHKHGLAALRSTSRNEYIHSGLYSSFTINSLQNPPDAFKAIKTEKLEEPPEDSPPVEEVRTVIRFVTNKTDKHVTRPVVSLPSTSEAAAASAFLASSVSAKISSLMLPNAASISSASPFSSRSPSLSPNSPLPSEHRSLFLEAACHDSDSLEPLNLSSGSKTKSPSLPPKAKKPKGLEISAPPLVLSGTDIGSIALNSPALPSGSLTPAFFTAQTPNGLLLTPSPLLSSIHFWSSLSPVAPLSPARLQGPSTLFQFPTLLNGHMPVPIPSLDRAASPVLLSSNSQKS
Outline: as §1

[10] = biological target: T7, FEV (Homo sapiens, UniProt Q99581 1-238); details: protein: recombinant; tags: N-terminal GST; dsDNA, one strand shown
T7 sequence: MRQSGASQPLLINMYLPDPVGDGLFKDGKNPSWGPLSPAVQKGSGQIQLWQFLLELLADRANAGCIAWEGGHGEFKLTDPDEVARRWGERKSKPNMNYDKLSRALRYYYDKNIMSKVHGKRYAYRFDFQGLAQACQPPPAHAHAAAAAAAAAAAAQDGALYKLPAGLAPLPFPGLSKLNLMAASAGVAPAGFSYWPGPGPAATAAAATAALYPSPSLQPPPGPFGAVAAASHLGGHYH
Outline: as §1

[11] = biological target: ETV5 (Homo sapiens, UniProt P41161 1-510); details: protein: recombinant; tags: N-terminal GST; dsDNA, one strand shown
Outline: as §1

[12] = biological target: HSF1 (Homo sapiens, UniProt Q00613 1-529); details: protein: recombinant; tags: N-terminal GST; chain copies: 3; dsDNA, one strand shown
Outline: as §1

[13] = biological target: ELF4 (Homo sapiens, UniProt Q99607 1-663); details: protein: recombinant; tags: N-terminal GST; dsDNA, one strand shown
Outline: as §1

[14] = biological target: T8, ELK4 (Homo sapiens, UniProt P28324-2 1-405); details: protein: recombinant; tags: N-terminal GST; dsDNA, one strand shown
T8 sequence: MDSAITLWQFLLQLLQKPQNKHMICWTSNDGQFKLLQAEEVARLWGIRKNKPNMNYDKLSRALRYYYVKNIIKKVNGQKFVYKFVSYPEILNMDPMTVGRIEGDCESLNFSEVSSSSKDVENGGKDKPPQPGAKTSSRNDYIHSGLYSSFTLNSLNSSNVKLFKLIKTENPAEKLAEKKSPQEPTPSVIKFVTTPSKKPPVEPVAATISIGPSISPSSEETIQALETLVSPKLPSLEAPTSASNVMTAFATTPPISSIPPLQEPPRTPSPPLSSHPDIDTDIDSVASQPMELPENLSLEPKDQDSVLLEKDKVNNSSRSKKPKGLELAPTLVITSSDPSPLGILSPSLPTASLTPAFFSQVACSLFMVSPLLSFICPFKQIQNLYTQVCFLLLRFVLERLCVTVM
Outline: as §1

[15] = biological target: T9, ETV2 (Homo sapiens, UniProt O00321 1-342); details: protein: recombinant; tags: N-terminal GST; dsDNA, one strand shown
T9 sequence: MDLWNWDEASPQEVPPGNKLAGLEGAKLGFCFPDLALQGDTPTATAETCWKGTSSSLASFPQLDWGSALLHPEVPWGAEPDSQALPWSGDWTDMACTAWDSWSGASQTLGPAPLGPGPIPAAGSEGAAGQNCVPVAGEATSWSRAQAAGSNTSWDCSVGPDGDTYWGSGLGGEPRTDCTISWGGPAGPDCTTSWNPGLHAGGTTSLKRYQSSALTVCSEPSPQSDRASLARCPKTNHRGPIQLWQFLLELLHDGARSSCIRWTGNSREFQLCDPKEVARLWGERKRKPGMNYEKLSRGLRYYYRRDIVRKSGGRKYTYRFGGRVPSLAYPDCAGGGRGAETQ
Outline: as §1

[16] = biological target: T10, ELF3 (Homo sapiens, UniProt P78545 1-371); details: protein: recombinant; tags: N-terminal GST; dsDNA, one strand shown
T10 sequence: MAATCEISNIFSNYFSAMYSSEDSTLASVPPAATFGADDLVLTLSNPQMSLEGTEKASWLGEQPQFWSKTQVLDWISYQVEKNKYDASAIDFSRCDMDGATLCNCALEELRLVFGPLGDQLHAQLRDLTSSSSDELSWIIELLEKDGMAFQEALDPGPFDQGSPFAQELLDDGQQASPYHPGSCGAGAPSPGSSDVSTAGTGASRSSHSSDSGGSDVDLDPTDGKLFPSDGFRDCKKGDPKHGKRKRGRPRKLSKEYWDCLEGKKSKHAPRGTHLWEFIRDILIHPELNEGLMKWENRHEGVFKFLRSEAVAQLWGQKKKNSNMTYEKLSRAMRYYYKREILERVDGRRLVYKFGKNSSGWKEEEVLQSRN
Outline: as §1

[17] = biological target: CRX (Homo sapiens, UniProt O43186 1-299); details: protein: recombinant; tags: N-terminal GST; dsDNA, one strand shown
Outline: as §1

[18] = biological target: ETV1 (Homo sapiens, UniProt P50549 1-477); details: protein: recombinant; tags: N-terminal GST; dsDNA, one strand shown
Outline: as §1

Sequence of ETV5 (P41161 whole entry): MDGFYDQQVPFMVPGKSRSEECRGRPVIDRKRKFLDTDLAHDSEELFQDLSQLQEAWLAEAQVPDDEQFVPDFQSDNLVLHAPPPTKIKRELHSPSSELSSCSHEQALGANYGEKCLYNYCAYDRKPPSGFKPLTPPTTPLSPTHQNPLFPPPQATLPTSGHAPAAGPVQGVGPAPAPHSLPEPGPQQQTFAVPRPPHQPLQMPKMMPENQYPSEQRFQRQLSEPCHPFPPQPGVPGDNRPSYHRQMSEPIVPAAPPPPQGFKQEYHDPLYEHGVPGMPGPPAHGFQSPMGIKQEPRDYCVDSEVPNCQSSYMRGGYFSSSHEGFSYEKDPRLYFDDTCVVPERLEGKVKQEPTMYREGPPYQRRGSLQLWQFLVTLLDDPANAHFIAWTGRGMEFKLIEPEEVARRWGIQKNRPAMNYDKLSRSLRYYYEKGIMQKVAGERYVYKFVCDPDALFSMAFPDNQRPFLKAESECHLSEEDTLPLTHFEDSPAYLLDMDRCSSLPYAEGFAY
Sequence of ETV1 (P50549 whole entry): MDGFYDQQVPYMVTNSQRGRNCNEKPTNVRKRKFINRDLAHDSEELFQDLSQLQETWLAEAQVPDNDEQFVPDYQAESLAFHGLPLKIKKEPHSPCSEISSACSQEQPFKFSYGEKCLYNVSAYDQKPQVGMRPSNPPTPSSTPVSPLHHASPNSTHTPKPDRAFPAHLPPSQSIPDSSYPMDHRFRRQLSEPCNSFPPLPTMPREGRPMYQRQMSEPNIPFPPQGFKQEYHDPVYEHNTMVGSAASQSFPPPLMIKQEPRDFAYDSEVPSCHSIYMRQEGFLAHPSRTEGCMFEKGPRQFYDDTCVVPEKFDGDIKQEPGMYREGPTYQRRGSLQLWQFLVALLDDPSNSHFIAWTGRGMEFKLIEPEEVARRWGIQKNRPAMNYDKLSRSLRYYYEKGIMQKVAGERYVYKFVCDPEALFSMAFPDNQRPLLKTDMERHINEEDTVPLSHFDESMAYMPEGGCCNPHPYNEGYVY
Sequence of HSF1 (Q00613 whole entry): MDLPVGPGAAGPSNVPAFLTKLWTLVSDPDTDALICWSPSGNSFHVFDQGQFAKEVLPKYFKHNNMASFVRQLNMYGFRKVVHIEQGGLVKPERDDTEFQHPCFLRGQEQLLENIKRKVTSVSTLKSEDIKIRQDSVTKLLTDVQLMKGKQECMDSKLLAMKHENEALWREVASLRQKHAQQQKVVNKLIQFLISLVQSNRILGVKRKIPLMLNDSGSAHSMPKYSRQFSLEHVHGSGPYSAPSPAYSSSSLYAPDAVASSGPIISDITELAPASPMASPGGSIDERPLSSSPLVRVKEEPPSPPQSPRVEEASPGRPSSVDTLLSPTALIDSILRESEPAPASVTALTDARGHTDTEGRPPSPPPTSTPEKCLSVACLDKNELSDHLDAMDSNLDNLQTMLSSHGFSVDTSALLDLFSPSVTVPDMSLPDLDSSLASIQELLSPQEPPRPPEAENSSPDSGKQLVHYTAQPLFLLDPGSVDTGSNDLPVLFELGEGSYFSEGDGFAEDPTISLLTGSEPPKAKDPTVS
Sequence of ELF4 (Q99607 whole entry): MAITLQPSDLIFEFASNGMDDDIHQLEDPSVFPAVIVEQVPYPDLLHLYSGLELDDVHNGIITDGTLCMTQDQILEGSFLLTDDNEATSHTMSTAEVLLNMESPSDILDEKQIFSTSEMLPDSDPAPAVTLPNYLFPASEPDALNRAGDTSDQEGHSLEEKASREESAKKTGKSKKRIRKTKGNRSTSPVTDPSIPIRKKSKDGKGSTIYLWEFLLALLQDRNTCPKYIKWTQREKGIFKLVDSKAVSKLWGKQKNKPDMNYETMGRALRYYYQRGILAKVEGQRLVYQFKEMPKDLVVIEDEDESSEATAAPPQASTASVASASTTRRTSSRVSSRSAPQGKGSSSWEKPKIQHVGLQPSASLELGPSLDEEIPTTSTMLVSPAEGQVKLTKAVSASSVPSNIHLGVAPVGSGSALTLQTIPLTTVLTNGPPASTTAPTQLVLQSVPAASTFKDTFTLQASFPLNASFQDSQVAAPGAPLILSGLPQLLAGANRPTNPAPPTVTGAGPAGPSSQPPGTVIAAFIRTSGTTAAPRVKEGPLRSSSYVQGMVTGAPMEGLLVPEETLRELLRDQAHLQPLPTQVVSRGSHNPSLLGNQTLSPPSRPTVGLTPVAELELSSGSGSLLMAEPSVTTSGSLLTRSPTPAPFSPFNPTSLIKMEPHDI
Sequence of CRX (O43186 whole entry): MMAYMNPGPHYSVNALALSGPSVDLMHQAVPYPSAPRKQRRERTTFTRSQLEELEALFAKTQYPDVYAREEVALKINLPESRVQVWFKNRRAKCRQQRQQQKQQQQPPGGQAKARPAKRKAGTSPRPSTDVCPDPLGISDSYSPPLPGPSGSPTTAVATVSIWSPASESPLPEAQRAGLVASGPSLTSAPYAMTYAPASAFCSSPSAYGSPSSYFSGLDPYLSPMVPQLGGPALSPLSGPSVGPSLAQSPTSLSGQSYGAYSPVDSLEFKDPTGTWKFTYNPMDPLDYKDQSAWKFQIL
Sequence of ELF1 (P32519 whole entry): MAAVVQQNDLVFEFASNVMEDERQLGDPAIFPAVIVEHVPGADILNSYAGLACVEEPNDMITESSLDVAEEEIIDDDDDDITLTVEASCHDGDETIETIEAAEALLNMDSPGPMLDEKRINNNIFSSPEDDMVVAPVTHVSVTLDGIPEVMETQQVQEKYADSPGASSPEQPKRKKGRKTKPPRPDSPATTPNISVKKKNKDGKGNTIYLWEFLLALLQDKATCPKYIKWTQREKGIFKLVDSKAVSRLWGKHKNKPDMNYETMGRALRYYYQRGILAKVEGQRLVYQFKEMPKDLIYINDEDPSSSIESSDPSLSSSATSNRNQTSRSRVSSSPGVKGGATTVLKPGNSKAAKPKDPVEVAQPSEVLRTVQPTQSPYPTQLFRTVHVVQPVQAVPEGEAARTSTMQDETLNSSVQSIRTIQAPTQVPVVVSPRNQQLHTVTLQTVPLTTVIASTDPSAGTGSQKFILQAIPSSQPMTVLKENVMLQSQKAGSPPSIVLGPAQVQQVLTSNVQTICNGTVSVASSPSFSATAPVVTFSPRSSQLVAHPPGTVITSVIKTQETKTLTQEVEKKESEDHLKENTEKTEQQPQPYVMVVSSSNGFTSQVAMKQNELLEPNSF
Sequence of SPIB (Q01892 whole entry): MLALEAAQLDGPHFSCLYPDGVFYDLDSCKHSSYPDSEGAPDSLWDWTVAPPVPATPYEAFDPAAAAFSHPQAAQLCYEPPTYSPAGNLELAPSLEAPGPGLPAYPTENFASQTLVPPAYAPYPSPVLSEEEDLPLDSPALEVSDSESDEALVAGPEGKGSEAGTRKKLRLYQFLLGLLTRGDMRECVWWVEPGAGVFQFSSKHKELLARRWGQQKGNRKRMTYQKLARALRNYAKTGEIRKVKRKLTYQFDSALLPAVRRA

CCATTG
binding signal [1]: 1.33 fold enrichment (6-mer frequency, TF over GST control) | binding signal [2]: 1.16 fold enrichment (6-mer frequency, TF over GST control) | binding signal [3]: 1.32 fold enrichment (6-mer frequency, TF over GST control) | binding signal [4]: 1.19 fold enrichment (6-mer frequency, TF over GST control) | binding signal [5]: 1.15 fold enrichment (6-mer frequency, TF over GST control) | binding signal [6]: 1.19 fold enrichment (6-mer frequency, TF over GST control) | binding signal [7]: 1.25 fold enrichment (6-mer frequency, TF over GST control) | binding signal [8]: 1.05 fold enrichment (6-mer frequency, TF over GST control) | binding signal [9]: 1.16 fold enrichment (6-mer frequency, TF over GST control) | binding signal [10]: 1.15 fold enrichment (6-mer frequency, TF over GST control) | binding signal [11]: 1.16 fold enrichment (6-mer frequency, TF over GST control) | binding signal [12]: 1.07 fold enrichment (6-mer frequency, TF over GST control) | binding signal [13]: 1.17 fold enrichment (6-mer frequency, TF over GST control) | binding signal [14]: 1.11 fold enrichment (6-mer frequency, TF over GST control) | binding signal [15]: 1.26 fold enrichment (6-mer frequency, TF over GST control) | binding signal [16]: 1.07 fold enrichment (6-mer frequency, TF over GST control) | binding signal [17]: 1.02 fold enrichment (6-mer frequency, TF over GST control) | binding signal [18]: 1.05 fold enrichment (6-mer frequency, TF over GST control)
